The list is not random: actives were taken first. Their share in the collection is about 7.9%.
FMDV inh: foot and mouth disease virus antiviral activity; FMDV antiviral cell-based qHTS; Potency, µM (highest dose often 57.9 µM), without a hit: at the top dose activity change, negative = inhibition, usual class: inhibitors; 1.2% of 410,000 active; AID 1159524; calls by dose curve; tested in HEK293T cells; note: read-out not given here; potency is the fitted concentration of half-maximal effect; nearly all actives have a fitted effect of over 45% in size
LASV entry inh: inhibitors of Lassa virus binding or cell entry | AID 540256 | 1.2% of 300,000 active | Potency, µM (highest dose often 37.9 µM), for inactives: at the highest dose activity change, negative = inhibition, hits mostly inhibitors | Lassa virus pseudotype entry inhibition, cell reporter; calls by dose curve; tested in HEK293 cells; note: potency is the fitted concentration of half-maximal effect; nearly all actives have a fitted effect of over 50% in size
Marburg entry inh: Marburg virus entry inhibition | Marburg virus pseudotyped entry inhibition, cell reporter | Potency, µM (series often up to 37.8 µM), without a hit: at the top dose activity change, negative = inhibition, actives largely listed as inhibitors | 1.8% of 300,000 active | AID 540276; calls by dose curve; tested in HEK293 cells; note: potency is the fitted concentration of half-maximal effect
HCMV antiviral: human cytomegalovirus inhibition | HFF cells, HCMV-luciferase reporter, 72 h; stronger effect = lower value | activity change, negative = inhibition, % at 57.5 µM | 4.5% of 410,000 active | AID 1259415; in the data active = activity change below about -60%; inconclusive = no clear call, values can overlap the other calls; inactive = above about -39%
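After 16 h attachment at 37C, HFF cells received test compound and HCMV-luciferase (1 PFU/cell); reporter luminescence read 72 h later, data normalized against buffer-only and known inhibitor Salinomycin.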
HCV inh: blocks hepatitis C virus | 3.4% of 340,000 active | Potency, µM (doses to about 41.8 µM), for the others: at the top dose activity change, negative = inhibition, hits mostly inhibitors | Huh7.5.1 HCVcc-Cre infection, luciferase reporter, 44 h; active = well fitted inhibition curve with a large enough effect; inconclusive = small, poorly fitted or top-dose-only effect, or another doubt; inactive = no such curve, though single readings can be large or run the other way; note: potency is the fitted concentration of half-maximal effect
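Whole-lifecycle infectious HCVcc-Cre system; cells 1,000/well, compound then virus (~0.5 moi) added 4 h after plating, 44 h culture. Luciferase read 15 sec following 15 min substrate incubation, room temp.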
The depositor's hits bear a star; u = inconclusive; x = not tested or not shown; [ ] = another dose, or the depositor's remark. % is set by controls: 0 for no effect and ±100 for the full control effect.

SMILES	FMDV inh	LASV entry inh	Marburg entry inh	HCMV antiviral	HCV inh
CCc1nc(SCC(=O)NNC(=O)c2ccc(OC)cc2)c2ccccc2n1	-12%	-2%	-27%[46.1 µM]	20	2%
O=C(CSc1nc2ccccc2nc1Cc1ccc(Cl)cc1)N1CCCCC1	-24%	u	x	u	x
CCN(CC)c1cc(C)c2cc(NC(=O)/C=C/c3ccc(C)cc3)ccc2n1	0%	3%[46.1 µM]	u	-11	x
O=[N+]([O-])c1cccnc1N1CCC(c2cc(-c3ccc(Cl)cc3)n[nH]2)CC1	u	u	u	12	10µM*
CC(C)Oc1cccc(C(=O)C2CCCN(Cc3cnc(N4CCOCC4)s3)C2)c1 (centres undefined)	u	u	u	-72*	u
O=C1c2ccccc2C(=O)N1CCCCSc1nc2ccccc2c(=O)n1CCCN1CCOCC1	-19%	u	u	-104*	-19%
NC(N)=NN=C1CCC(c2ccccc2)CC1 (centres undefined)	7.1µM*	-8%[46.1 µM]	14%[46.1 µM]	-19	-5%
COC(=O)CSc1nnc(CNc2nc(-c3ccccc3)cs2)n1C	-18%	2%	u	-1	-1%
COc1ccc(/C=C2\CCCC3C2=NN(C(=O)c2scnc2C)C3c2ccc(OC)c(OC)c2)cc1OC (centres undefined)	-3%	5.2µM*	u	-8	0%
COC(=O)[C@]12CCCCC=C1N(Cc1ccc3c(c1)OCO3)C(=O)[C@H](CC(=O)NCc1cccc3ccccc13)C2	-11%	x	x	-61*	x
CCc1cccc(CC)c1NC(=O)CSc1nc2ccc(N3C(=O)C4C5C=CC(C5)C4C3=O)cc2s1 (centres undefined)	u	u	u	u	11µM*
O=C(Nc1ccc2c(c1)OCO2)c1cc(-c2ccc(O)cc2)on1	35%	6%[46.1 µM]	7.9µM*	75	u
C#CCNc1c2c(nc3ncnn13)CC(C)CC2 (centres undefined)	-6%	x	x	-101*	-13%
O=C(O)CCC(=O)N1CCN(S(=O)(=O)c2ccc3ccccc3c2)CC1	9%	x	-6%[46.1 µM]	u	0%
CC(C)CNc1c2c(nc3ccccc13)CCC2	u	u	u	-68*	u
CCOc1ccc(S(=O)(=O)n2cc(-c3ccc(F)cc3)c(N)n2)cc1	-5%	-22%	3%	-20	u
COC(=O)C1=C(c2ccccc2)C[C@@H]2CC[C@H]1N2C(=O)N1CCOCC1	-9%	x	x	7	10%
CC(C)[C@H](NC(=O)OC(C)(C)C)C(=O)N1CCC(C(=O)N[C@@H](C)C(=O)Nc2ccc(F)cc2)CC1	-15%	x	x	-30	17%
C=C[C@]1(C)C=C2C(=O)[C@@]3(O)OC(=O)[C@@]4(CCCC(C)(C)[C@H]34)[C@@]2(O)CC1	2.8µM*	x	x	-101*	x
Cc1nn(C)cc1C(=O)Nc1c(C)nn(Cc2ccccc2Cl)c1C	-1%	0%	u	-80*	7%
O=C(Cc1ccc(F)cc1)N1CCN=C1SCc1ccc([N+](=O)[O-])cc1	-20%	-17%	u	-68*	u
CC1CCN(C(=O)CCN2C(=O)/C(=C/c3cccs3)SC2=S)CC1	-11%	5.6µM*	u	6	u
COc1ccc(N(Cc2nc3ccccc3[nH]2)Cc2nnnn2-c2c(C)cccc2C)cc1	x	x	x	28	x
Cc1ccccc1NC(=O)CN(C)S(=O)(=O)c1cccc2nsnc12	7%	28%[46.1 µM]	x	-6	x
CCCCN(CC)C(=O)CSc1nc2n[nH]c(C)c2c(=N)n1-c1cccc(OC)c1	-20%	u	x	77	x
SMILES	FMDV inh	LASV entry inh	Marburg entry inh	HCMV antiviral	HCV inh
Cc1ccccc1NC(=O)C1CCN(S(=O)(=O)c2c(C)noc2/C=C/c2ccco2)CC1	-19%	-4%[46.1 µM]	-7%[46.1 µM]	-16	x
CCc1c(C)nc2ncnn2c1N1CCC(C(=O)Nc2ccc(C)cc2)CC1	-24%	-25%	u	-86*	u
CC[C@@H]1C=C(C)C[C@H](C)C[C@H](OC)[C@H]2O[C@@](O)(C(=O)C(=O)N3CCCC[C@H]3C(=O)O[C@H](/C(C)=C/[C@@H]3CC[C@@H](O)[C@H](OC)C3)[C@H](C)[C@@H](O)CC1=O)[C@H](C)C[C@@H]2OC	x	u	6.5µM*	x	1%[8.37 µM]
CCOC(=O)c1sc(NC(=O)CSc2nnnn2-c2ccc(C)cc2C)nc1C	-8%	-9%	0%	u	8%
CC1CCC2(CC1)NC(=O)N(CC(=O)N1CCN(c3ccccc3)CC1)C2=O (centres undefined)	-19%	x	x	-11	1%
CCCCCN(C(=O)CCC(=O)OCC(=O)N(C)c1ccccc1)c1c(N)n(CCCC)c(=O)[nH]c1=O	6%	-5%	u	8	8%
CCN1C(=O)c2cccc3c(NC(=O)c4cccc(N5C(=O)CCC5=O)c4)ccc1c23	u	-1%	u	40	-14%
Cc1ccc2cccc(NC(=S)NC(=O)c3c(Br)cnn3C)c2n1	68%	-1%	-10%	69	-13%
